The supplement of paper PMC7411640
Counter-ions that a name gives are not always drawn.

Tested on: MDA-MB-468
Test: phospho-S6 immunofluorescence (DAPI-normalised), per-plate z-score; higher = higher phospho-S6 signal (less pathway suppression)
Conditions: 24 h
Procedure: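 GPCR-targeted compound library (MedChemExpress HY-L006) tested on MDA-MB-468 PTEN-null TNBC cells in 384-well plates at 0.1, 1 or 10 uM, combined with vehicle, GDC0941 450 nM or lapatinib 1 uM, for 24 h. Phospho-S6 (S240/244) immunofluorescence normalised to DAPI and expressed as a per-plate z-score; values are the mean of biological triplicates.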

Compound	phospho-S6 immunofluorescence (z-score) (co-treatment: GDC0941 450 nM)	phospho-S6 immunofluorescence (z-score) (co-treatment: lapatinib 1 uM)	phospho-S6 immunofluorescence (z-score) (co-treatment: vehicle)
CCCCCCn1c(O)c(N=NC(=O)c2ccccc2)c2ccccc21 (compound 10 µM)	-2.97	-0.75	0.59
Cc1cc(C)nc(NS(=O)(=O)c2ccc(NC(=S)NC(=O)COc3ccc(Br)cc3Cl)cc2)n1 (compound 10 µM)	0.46	-0.41	0.28
CN(C)CCC(c1ccc(Cl)cc1)c1ccccn1 (stereo unspecified) [Chlorpheniramine (maleate)] (compound 10 µM)	-5.85	-10.5	-8.97
OCCOCCN1CCN(C(c2ccccc2)c2ccc(Cl)cc2)CC1 (stereo unspecified) [Hydroxyzine (dihydrochloride)] (compound 10 µM)	0.45	-0.69	0.24
C[C@H]1C[C@@H]2[C@H]([C@@H](O)C[C@@]3(C)[C@H]2CC[C@]3(O)C(=O)CO)[C@@]2(C)C=CC(=O)C=C12 [Methylprednisolone] (compound 10 µM)	0.3	3.09	0.51
O=C1c2cccc3c2[C@H](CCC3)CN1[C@@H]1CN2CCC1CC2 [Palonosetron (Hydrochloride)] (compound 10 µM)	-0.7	0.4	-0.33
CCCC(=O)OC(CNC(C)(C)C)COc1nsnc1N1CCOCC1 (racemic) [(RS)-Butyryltimolol] (compound 10 µM)	0.09	-0.58	-0.47
CNC[C@H](O)c1cccc(O)c1 [(R)-(-)-Phenylephrine (hydrochloride)] (compound 10 µM)	0.67	1.18	1.13
COC1CCC(C(=O)c2ccc3nc4c(cc3c2)CCCO4)CC1 (stereo unspecified) (compound 10 µM)	-0.83	0.85	0.02
CCNC(=O)[C@@H]1CCCN1C(=O)[C@H](CCCN=C(N)N)NC(=O)[C@H](CC(C)C)NC(=O)[C@@H](C)NC(=O)[C@H](Cc1ccc(O)cc1)NC(=O)[C@H](CO)NC(=O)[C@H](Cc1c[nH]c2ccccc12)NC(=O)[C@H](Cc1cnc[nH]1)NC(=O)[C@@H]1CCC(=O)N1 [Alarelin (Acetate)] (compound 10 µM)	0.86	-0.01	1
c1cc(CN2CCCNCCNCCCNCC2)ccc1CN1CCCNCCNCCCNCC1 [Plerixafor (octahydrochloride)] (compound 10 µM)	-0.24	0.37	-0.74
CN(C)CCCN1c2ccccc2Sc2ccc(C(F)(F)F)cc21 [Triflupromazine (hydrochloride)] (compound 10 µM)	-0.42	-2.74	2.53
NC(=O)C(c1ccccc1)(c1ccccc1)[C@@H]1CCN(CCc2ccc3c(c2)CCO3)C1 [Darifenacin (hydrobromide)] (compound 10 µM)	-1.6	-1.5	0.03
COc1ccc2cccc(CCNC(C)=O)c2c1 [Agomelatine] (compound 10 µM)	0.97	0.54	0.35
CCOc1nc2cccc(C(=O)O)c2n1Cc1ccc(-c2ccccc2-c2nnn[nH]2)cc1 [Candesartan] (compound 10 µM)	1	0.32	0.19
O=C(O)CCCN1CCC(O[C@@H](c2ccc(Cl)cc2)c2ccccn2)CC1 [Bepotastine (Beslilate)] (compound 10 µM)	-0.72	-0.17	0.56
CCn1c(=O)c2c(nc(/C=C/c3ccc(OC)c(OC)c3)n2C)n(CC)c1=O [Istradefylline] (compound 10 µM)	0.2	0.09	-0.74
Cc1noc(-c2ccc(-c3ccc(CC(=O)O)cc3)cc2)c1NC(=O)O[C@H](C)c1ccccc1 [AM095 (free acid)] (compound 10 µM)	1.08	0.37	0.82
COc1nc(C)cnc1NS(=O)(=O)c1cccnc1-c1ccc(-c2nnco2)cc1 [Zibotentan] (compound 10 µM)	-2.05	-0.19	-2.06
NCCCCN(Cc1nc2ccccc2[nH]1)[C@H]1CCCc2cccnc21 [AMD-070 (hydrochloride)] (compound 10 µM)	-4.2	-3.44	-3.01
c1ccc2c(c1)CCCC2C1=NCCN1 (stereo unspecified) [Tetrahydrozoline (hydrochloride)] (compound 10 µM)	0.32	0.87	0.75
CCc1cnc(N2CCC(c3nc(COc4ccc(-n5cnnn5)cc4)cs3)CC2)nc1 (compound 10 µM)	-3.23	-3.56	-6.72
